This passage reports inhibition score results from PubChem BioAssay AID489042 (NMMLSC, 2010).

Values joined by “and” are separate entries in the source; they are usually repeats but may differ in a detail not shown here. Equal entries are not always repeated. More than one record can exist for a structure, and the calls need not agree. Active and inactive are the calls of the source. Rule as the data show it: active = inhibition score above about 11; inactive = the rest.

The experiment can be described thus: S. cerevisiae short- and long-term growth effects – BY4741, OD595, 24 h, dose response (AID 489042). Particulars: stronger effect = higher value.

Turning to `CC(C)OC(=O)CSc1nnc(-c2ccc(Cl)cc2Cl)o1`, the inhibition score was 0 (inactive).

Turning to `CCN(CC)C(=O)c1cccc2nc3ccccc3nc12`, the inhibition score was 0 (inactive).

Turning to `N#CC(c1nc2ccccc2nc1N1CCCC1)S(=O)(=O)c1ccccc1` (centres undefined), the inhibition score was 0 (inactive).

Regarding `CNC(=O)c1cccc2nc3ccccc3nc12`, the inhibition score was 21 (active).

In the case of `O=C(Nc1ccc2nc3ccccc3nc2c1)c1ccc(Br)cc1`, the inhibition score was 0 (inactive).

Turning to `O=C(CN1CCN(c2ccccn2)CC1)Nc1ccccc1F`, the inhibition score was 0 (inactive).

In the case of `CSc1nnc(-c2ccc([N+](=O)[O-])cc2)o1`, the inhibition score was 0 (inactive).

For the compound `CCC(=Nc1ccccc1O)C1=C(O)CC(c2ccccc2)CC1=O` (centres undefined), the inhibition score is 10 (inactive).

On to `c1ccc2nc3ccccc3nc2c1`, for which the inhibition score is 21 (active).

With `CC(C)(C)n1nc(-c2ccc(F)cc2)c2c(N)ncnc21`, the inhibition score was 21 (active).

For `CN(C)CCNc1ncnc2c1cnn2-c1ccc(Cl)cc1`, the inhibition score is 0 (inactive).

With `C=CCOn1c(=O)c(-c2cccs2)[n+]([O-])c2ccccc21`, the inhibition score was 0 (inactive).

`COc1cccc2nc3cc(C)c(C)cc3nc12`: the inhibition score is 10 (inactive).

`O=C(/C=C/c1ccccc1)NC(=S)NNC(=O)Cc1cccs1`: the inhibition score is 21 (active).

Turning to `CC(=O)[C@@]1(O)CCC2C3CC[C@H]4C[C@@H](O)CC[C@]4(C)C3CC[C@@]21C` (some centres undefined), the inhibition score is 0 (inactive).

Take `FC(F)(F)c1nc2cc3nc4ccccc4[nH]c3cc2n1`: the inhibition score was 0 (inactive).

Turning to `COC(=O)c1cccc2nc3c(C(C)O)cccc3nc12` (centres undefined), the inhibition score was 0 (inactive).

Take `COc1ccc2cc(C3CC(c4ccco4)=NN3S(=O)(=O)c3ccccc3)c(Cl)nc2c1` (centres undefined): the inhibition score was 0 (inactive).

For the compound `COc1ccc2nc3ccccc3nc2c1NC(=O)c1ccccc1Cl`, the inhibition score is 0 (inactive).

For `COc1ccc2nc3ccccc3[n+]([O-])c2c1`, the inhibition score was 0 (inactive).

On to `COc1ccc2nc3ccccc3nc2c1`, for which the inhibition score is 10 (inactive) and 21 (active).

On to `CC(C)(C)Nc1ncnc2c1cnn2-c1ccccc1`, for which the inhibition score was 10 (inactive).

In the case of `O=C(/C=C/c1cccs1)NC(=S)NNC(=O)Cc1cccs1`, the inhibition score is 21 (active).

`CC(=O)Nc1ccc2nc3ccccc3nc2c1`: the inhibition score was 0 (inactive).

Regarding `C[C@@]12C(=O)OC(=O)[C@]1(C)C1CCC2O1`, the inhibition score was 21 (active).

Regarding `CCn1c2ccccc2c2n[nH]c(=S)nc21`, the inhibition score is 0 (inactive).

For the compound `[O-][n+]1c2ccccc2[n+]([O-])c2cc(O)ccc21`, the inhibition score was 10 (inactive).

As for `COc1ccc2c(c1)c1nnc(SC)nc1n2C`, the inhibition score is 21 (active).

For `C#CCSc1nnc(-c2ccc([N+](=O)[O-])cc2)o1`, the inhibition score is 0 (inactive).
